This is a sample that favours compounds with a hit; in the whole collection about 0.68% have one here.
RE007 growth inh: less growth of the S. pombe RE007 Vpr strain; S. pombe RE007 Vpr strain, BacTiter-Glo ATP luminescence, 24 h; Potency, µM (top dose mostly 92.2 µM), without a hit: at the top dose activity change, negative = less growth, usual class: inhibitors; 360,000 tested, 0.21% active; AID 651644; active = well fitted falling curve with a large enough effect; inconclusive = small, poorly fitted or top-dose-only effect; inactive = no such curve, though single readings can be large or run the other way; also: nearly all actives have a fitted effect of over 50% in size
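Fission yeast strain RE007, carrying one chromosomally integrated HIV-1 vpr copy, was seeded at OD 0.01 in PMG+AL medium with 23 nL pinned compound. After 24 h at 30 °C and 99% humidity, viability was read by BacTiter-Glo luminescence.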
LmPK inhibitor: blocks Leishmania mexicana pyruvate kinase activity. Q27686. purified LmPK, Kinase-Glo ATP luminescence, 1 h. Potency, µM (series often up to 57.5 µM), for inactives: at the top dose activity change, negative = inhibition, hits mostly inhibitors. 290,000 tested, 0.37% active
Target sequence (Q27686 whole entry, looked up): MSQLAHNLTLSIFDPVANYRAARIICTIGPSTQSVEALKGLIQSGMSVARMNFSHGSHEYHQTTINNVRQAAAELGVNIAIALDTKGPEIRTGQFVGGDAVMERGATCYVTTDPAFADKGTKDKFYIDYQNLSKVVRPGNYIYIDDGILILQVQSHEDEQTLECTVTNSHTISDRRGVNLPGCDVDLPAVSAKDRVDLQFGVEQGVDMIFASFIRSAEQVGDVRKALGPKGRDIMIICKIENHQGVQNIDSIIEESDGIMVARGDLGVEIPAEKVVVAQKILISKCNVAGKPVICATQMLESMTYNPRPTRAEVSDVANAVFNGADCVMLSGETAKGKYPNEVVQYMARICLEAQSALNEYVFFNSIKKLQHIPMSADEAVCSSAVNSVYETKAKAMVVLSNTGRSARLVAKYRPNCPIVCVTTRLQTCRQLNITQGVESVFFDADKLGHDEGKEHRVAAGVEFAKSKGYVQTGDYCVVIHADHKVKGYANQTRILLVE
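In 50 mM imidazole pH 7.2 with 7 mM MgCl2, LmPK (0.1 nM) turned over PEP (0.5 mM) and ADP (0.1 mM) for 1 h at room temperature. Luciferase read-out of ATP.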
AMA1-RON2 inh: disrupts binding of P. falciparum AMA1 to RON2; AlphaScreen AMA1-biotinylated RON2 peptide binding; Potency, µM (doses to about 58.2 µM), for the others: at the top dose activity change, negative = inhibition, usual class: inhibitors; 360,000 tested, 0.2% active;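 also: 0% = vehicle wells and -100% = peptide control; nearly all actives have a fitted effect of over 45% in size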
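AMA1 (3D7) with his tag at 25 nM final met compounds first, then biotinylated RON2 peptide at 25 nM; detection used donor plus acceptor beads, 10 µg/mL apiece, read by AlphaScreen after 30 min at room temperature.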
TbPYK inhibitor: T. brucei pyruvate kinase inhibition; Potency, µM (titrated, usually from 76.8 µM), inactives show top-dose activity, negative = inhibition, most hits filed as inhibitors; 410,000 tested, 0.12% active; AID 624173; Q57TT1; TbPYK enzyme, Kinase-Glo Plus ATP luminescence, 45 min; also: nearly all actives have a fitted effect of over 50% in size
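In this concentration-response screen, enzyme-free wells defined baseline while DMSO plates tracked drift. Each reaction combined TbPYK, substrate, compound and 130 uM ADP for 45 min at room temperature. Kinase-Glo Plus luminescence gave the signal.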
The depositor's hits bear a star; [ ] = dose if it differs, or a comment. Unless noted, calls follow the shape of the dose curve; as a rule, active = well fitted curve in the direction sought with a large enough effect; inconclusive = small, poorly fitted or top-dose-only effect, or another doubt; inactive = no such curve, though single readings can be large; an effect the other way counts as inactive or inconclusive. Unless noted, % is scaled to controls: 0 for no effect and ±100 for the full control effect; potency is read from the fitted curve at half-maximal effect.

What do the screens show for `COc1ccc(C(=O)O/N=C(\C)c2ccccc2)cc1`?
RE007 growth inh: -1%; LmPK inhibitor: 6.3µM*; AMA1-RON2 inh: 8%; TbPYK inhibitor: 13µM*

How did NC(=O)c1ccc[n+]([C@H]2O[C@@H](COP(=O)([O-])OP(=O)(O)OC[C@H]3O[C@@H](n4cnc5c(N)ncnc54)[C@H](O)[C@@H]3O)[C@H](O)[C@@H]2O)c1 do in these assays?
RE007 growth inh: 5µM*; AMA1-RON2 inh: 21%; TbPYK inhibitor: -9%

What do the screens show for `CC(C)(C)OC(=O)NCCc1nnc(SCC(N)=O)o1`?
RE007 growth inh: -19%; LmPK inhibitor: 0%; AMA1-RON2 inh: 5%; TbPYK inhibitor: -42%

What do the screens show for `Cn1nnnc1SC1CC(=O)N(c2ccccc2)C1=O` (stereo not given)?
RE007 growth inh: 32µM*; LmPK inhibitor: 2%; AMA1-RON2 inh: -2%; TbPYK inhibitor: -11%

What do the screens show for `Cc1csc(NC(=O)c2cn3ccccc3n2)n1`?
RE007 growth inh: inconclusive; LmPK inhibitor: 14µM*; AMA1-RON2 inh: 74%; TbPYK inhibitor: inconclusive

What do the screens show for `COc1ccc2cc3cc(C(=O)Nc4ccc5c(c4)OCO5)oc3nc2c1`?
RE007 growth inh: -11%; LmPK inhibitor: 3%; AMA1-RON2 inh: -16%; TbPYK inhibitor: 3%

Results for CCCCn1c(-c2csc3ccccc23)n[nH]c1=S ?
RE007 growth inh: 5%; LmPK inhibitor: 14µM*; AMA1-RON2 inh: 48%; TbPYK inhibitor: 16µM*

What do the screens show for `Cc1ccc(C)n1-c1ccc(N(C)C)cc1`?
RE007 growth inh: -17%; LmPK inhibitor: -11%; AMA1-RON2 inh: 28µM*; TbPYK inhibitor: -9%

How did COCCn1c(=NC(=O)c2ccc3c(c2)OCCO3)sc2cc(NC(C)=O)ccc21 do in these assays?
TbPYK inhibitor: -2%

How did O=C(OCC(=O)N1CCC(c2ccccc2)=N1)c1ccc([N+](=O)[O-])s1 do in these assays?
RE007 growth inh: 16µM*; AMA1-RON2 inh: inconclusive; TbPYK inhibitor: 2%

Results for COc1cccc(C(=O)/C=C/Nc2cccc(O)c2)c1 ?
RE007 growth inh: -12%; LmPK inhibitor: 14µM*; AMA1-RON2 inh: -9%; TbPYK inhibitor: inconclusive

Results for O=C(Cn1nnc(-c2ccccc2)n1)N1CCCCC1 ?
RE007 growth inh: -4%; LmPK inhibitor: 6%; AMA1-RON2 inh: 23%; TbPYK inhibitor: 0%

What do the screens show for `CC(=NNC(=S)N1CCN(C2CCCCCC2)CC1)c1ccccn1`?
RE007 growth inh: 2%; AMA1-RON2 inh: 14µM*; TbPYK inhibitor: inconclusive

What do the screens show for `CC(Sc1nc2ccccc2n1C)C(=O)NC(c1ccccc1)c1ccccc1` (stereo not given)?
RE007 growth inh: -4%; LmPK inhibitor: 4%; AMA1-RON2 inh: -5%; TbPYK inhibitor: 9%

How did Cc1ccc(/C=C2/NC(=O)N(Cc3ccccc3)C2=O)o1 do in these assays?
RE007 growth inh: 45µM*; LmPK inhibitor: -4%; AMA1-RON2 inh: 0%; TbPYK inhibitor: inconclusive

How did O=C1CC(SCc2nc3ccccc3[nH]2)C(=O)N1c1ccc(Cl)cc1 (stereo not given) do in these assays?
RE007 growth inh: 16µM*; LmPK inhibitor: -1%; AMA1-RON2 inh: 90%; TbPYK inhibitor: -7%

Results for Cc1ccc2c(c1)c1c(n2C)C(C(N)=O)CCC1 (stereo not given) ?
RE007 growth inh: -13%; LmPK inhibitor: 1%; AMA1-RON2 inh: -9%; TbPYK inhibitor: -15%

What do the screens show for `c1ccc(-c2nc(N3CCOCC3)s[n+]2-c2ccccc2)cc1`?
LmPK inhibitor: -19%; AMA1-RON2 inh: 5%; TbPYK inhibitor: 2.5µM*

How did COc1ccc2nc3cc(Cl)ccc3c(Nc3cc(C(C)C)c(O)cc3C)c2c1 do in these assays?
RE007 growth inh: -12%; LmPK inhibitor: 2%; AMA1-RON2 inh: 16µM*; TbPYK inhibitor: 2%

Results for COc1cccc(C(C)(O)c2nc(-c3cccc(C(F)(F)F)c3)cs2)c1 (stereo not given) ?
RE007 growth inh: inconclusive; AMA1-RON2 inh: 20%; TbPYK inhibitor: -8%

How did CCc1nnc(NC(=O)CS(=O)(=O)c2ccccc2)s1 do in these assays?
RE007 growth inh: -12%; LmPK inhibitor: -3%; AMA1-RON2 inh: -6%; TbPYK inhibitor: -4%

What do the screens show for `CCOc1ccc(OCCCC(=O)NCCc2ccc(OC)cc2)cc1`?
RE007 growth inh: 2%; LmPK inhibitor: -3%; AMA1-RON2 inh: -3%; TbPYK inhibitor: -5%

What do the screens show for `CN(C)c1ccc(/C=C/c2ccc3ccccc3[n+]2C)cc1`?
LmPK inhibitor: 14µM*; AMA1-RON2 inh: inconclusive; TbPYK inhibitor: inconclusive

What do the screens show for `CC1CCN(C2CC(=O)N(c3ccc(Br)cc3Br)C2=O)CC1` (stereo not given)?
RE007 growth inh: 40µM*; LmPK inhibitor: 4%; AMA1-RON2 inh: 0%; TbPYK inhibitor: -2%

How did Cc1ccc(NCC(=O)c2ccccc2)cc1Cl do in these assays?
RE007 growth inh: 4%; LmPK inhibitor: -8%; AMA1-RON2 inh: 0%; TbPYK inhibitor: -16%

What do the screens show for `CCOc1cc(C(=O)Nc2ccc3c4c(cccc24)C(=O)N3CC)cc(OCC)c1OCC`?
RE007 growth inh: 6%; LmPK inhibitor: 1%; AMA1-RON2 inh: -3%; TbPYK inhibitor: -7%

What do the screens show for `N#Cc1cc2c([nH]c1=S)CCCC2`?
RE007 growth inh: 86%; LmPK inhibitor: 14%; AMA1-RON2 inh: 37%; TbPYK inhibitor: 5.6µM*

What do the screens show for `CN(C)C(CNc1ccc(C(F)(F)F)cc1[N+](=O)[O-])c1ccccc1` (stereo not given)?
RE007 growth inh: -27%; LmPK inhibitor: -6%; AMA1-RON2 inh: 14µM*; TbPYK inhibitor: -4%

How did CC(=O)c1cccc(NC(=O)COc2ccccc2C(=O)c2cc(C#N)c(=O)n(C3CCCCC3)c2)c1 do in these assays?
RE007 growth inh: -8%; LmPK inhibitor: 1%; AMA1-RON2 inh: 2%; TbPYK inhibitor: -3%

Results for O=C(Cn1c(=O)n(-c2ccccc2)c(=O)c2c3c(sc21)CCC3)c1ccc(F)cc1 ?
TbPYK inhibitor: -3%

How did Cn1c(=S)c2[nH]c(SCC3CCCO3)nc2n(C)c1=O (stereo not given) do in these assays?
RE007 growth inh: 1%; AMA1-RON2 inh: 37%; TbPYK inhibitor: inconclusive

Results for COc1ccc(OC)c(-n2c(-c3cccc(O)c3)n[nH]c2=S)c1 ?
RE007 growth inh: 1%; LmPK inhibitor: 2µM*; AMA1-RON2 inh: 28%; TbPYK inhibitor: 14µM*

What do the screens show for `O=S1(=O)C=C(Sc2nnc(-c3ccccc3)o2)c2ccccc21`?
RE007 growth inh: 10µM*; LmPK inhibitor: 0%; AMA1-RON2 inh: 2%; TbPYK inhibitor: inconclusive

How did COc1ccccc1-c1noc(-c2ccncc2)n1 do in these assays?
RE007 growth inh: -23%; LmPK inhibitor: inconclusive; AMA1-RON2 inh: -4%; TbPYK inhibitor: -4%

Results for COc1ccc(-c2nc3c(Br)c(N)c(Br)cc3o2)cc1 ?
RE007 growth inh: -9%; LmPK inhibitor: 22µM*; AMA1-RON2 inh: 5%; TbPYK inhibitor: -2%

Assay outcomes deposited in PubChem by National Center for Advancing Translational Sciences (NCATS).
